According to PubChem BioAssay (EPA / NIEHS):
Inconclusive results are not listed. Active and inactive are the calls of the source. How the source made its calls: active means hit-call score of the fitted dose curve at least 0.9, where 1 is the maximum; inconclusive means response in the unintended direction; inactive means score below 0.9.

target: human Caspase 2 (CASP2), CASP2 (gene 835) (UniProt P42575); assay: NVS_ENZ_hCASP2: NovaScreen (NVS) Enzymatic Assay for human Caspase 2 (CASP2) (AID 2283135)
Procedure, shortened: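 Single-point duplicate testing at 25 uM preceded concentration series topping at 50 uM. Activity of the recombinant E. coli-derived protease was followed by fluorescent substrate cleavage 1 h post-dosing, relative to DMSO.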

Chain of human Caspase 2 (CASP2), CASP2 (gene 835) (P42575 whole entry, looked up): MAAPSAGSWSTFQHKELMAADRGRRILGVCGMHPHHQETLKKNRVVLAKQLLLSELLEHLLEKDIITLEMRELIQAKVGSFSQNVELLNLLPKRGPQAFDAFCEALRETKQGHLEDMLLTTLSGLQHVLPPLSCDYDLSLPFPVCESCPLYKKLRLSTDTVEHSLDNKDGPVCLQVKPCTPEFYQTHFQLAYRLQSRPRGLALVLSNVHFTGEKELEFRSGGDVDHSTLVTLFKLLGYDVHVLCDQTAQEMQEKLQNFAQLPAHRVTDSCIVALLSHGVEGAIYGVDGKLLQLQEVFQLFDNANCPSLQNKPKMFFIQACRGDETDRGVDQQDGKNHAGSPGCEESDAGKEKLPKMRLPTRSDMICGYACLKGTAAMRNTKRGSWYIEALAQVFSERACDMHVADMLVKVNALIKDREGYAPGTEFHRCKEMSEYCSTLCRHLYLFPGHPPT

Row | Structure (SMILES) | outcome
1 | COS(=O)(=O)OC | inactive
2 | Nc1ccc(-c2ccc(N)cc2)cc1 | inactive
3 | C[C@]12CCC(=O)C=C1CC[C@@H]1[C@@H]2CC[C@]2(C)C(=O)CC[C@@H]12 | inactive
4 | O=C(N[C@H]1CN2CCC1CC2)c1cc2ccoc2cn1 | inactive

target: human Caspase 5 (CASP5), CASP5 (gene 838) (UniProt P51878); assay: NVS_ENZ_hCASP5: NovaScreen (NVS) Enzymatic Assay for human Caspase 5 (CASP5) (AID 2283137)
Procedure, shortened: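 Caspase 5 enzyme activity, detected as fluorescence signal loss, is measured in a biochemical format using E. coli-expressed protein. Reading occurs 2 hours post-dosing. Screening runs at 25 uM, with confirmed actives titrated to 50 uM maximum.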

Chain of human Caspase 5 (CASP5), CASP5 (gene 838) (P51878 whole entry, looked up): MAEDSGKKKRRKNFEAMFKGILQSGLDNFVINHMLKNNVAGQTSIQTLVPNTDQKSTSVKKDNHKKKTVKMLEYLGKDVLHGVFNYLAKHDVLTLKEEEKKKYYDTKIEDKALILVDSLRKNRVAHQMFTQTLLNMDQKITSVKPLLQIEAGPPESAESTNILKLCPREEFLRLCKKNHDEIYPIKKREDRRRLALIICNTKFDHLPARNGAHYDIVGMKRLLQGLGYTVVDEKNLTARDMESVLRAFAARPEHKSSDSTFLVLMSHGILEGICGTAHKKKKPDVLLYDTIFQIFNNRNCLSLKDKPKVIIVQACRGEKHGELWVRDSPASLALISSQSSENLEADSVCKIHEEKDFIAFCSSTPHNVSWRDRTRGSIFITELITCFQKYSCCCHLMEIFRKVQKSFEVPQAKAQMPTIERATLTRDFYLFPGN

Row | Structure (SMILES) | outcome | AC50
5 | CCC(C)(CC)c1cc(NC(=O)c2c(OC)cccc2OC)on1 | inactive | 
6 | O=C(O)C(F)(F)C(F)(F)C(F)(F)C(F)(F)C(F)(F)C(F)(F)C(F)(F)C(F)(F)F |  | 12.8 µM (active)
7 | O=C(O)C(F)(F)C(F)(F)C(F)(F)C(F)(F)C(F)(F)C(F)(F)C(F)(F)C(F)(F)C(F)(F)F |  | 12.7 µM (active)
